This is an account of results in PubChem BioAssay AID686964 (The Scripps Research Institute Molecular Screening Center, 2013).

About 1,100 (0.3%) of roughly 370,000 compounds were called active. What follows is part of a selection rich in actives, with near analogues and random picks from the rest. A number with no mark means an inactive call. No stated cut-off is given here; in the data, active means inhibition above about 13%; inactive means the rest.

Chain of Methyl-CpG-binding domain protein 2 (Homo sapiens) (Q9UBB5 whole entry, looked up, the tested form may be a part): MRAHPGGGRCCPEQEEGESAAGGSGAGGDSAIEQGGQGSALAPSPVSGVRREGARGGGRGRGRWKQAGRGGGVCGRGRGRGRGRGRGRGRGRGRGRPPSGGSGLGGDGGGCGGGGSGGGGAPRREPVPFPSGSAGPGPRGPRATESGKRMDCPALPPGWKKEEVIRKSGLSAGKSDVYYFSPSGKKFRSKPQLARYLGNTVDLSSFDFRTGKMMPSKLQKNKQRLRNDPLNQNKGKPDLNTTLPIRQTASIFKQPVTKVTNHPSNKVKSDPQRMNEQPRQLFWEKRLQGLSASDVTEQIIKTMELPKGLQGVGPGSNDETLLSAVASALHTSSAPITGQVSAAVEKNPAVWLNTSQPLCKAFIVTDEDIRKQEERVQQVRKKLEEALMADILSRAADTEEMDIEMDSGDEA

This assay has as its target Methyl-CpG-binding domain protein 2 (Homo sapiens) (UniProt Q9UBB5). Description: MBD2-DBD methyl-oligonucleotide interaction blockers – biochemical, TR-FRET, DNA-binding domain, human, primary screen (AID 686964). The settings on record: MBD2 binding to methylated oligonucleotide, at 4.4 µM, hits give high values.
One may read the inhibition as the change of the read-out against control, counted positive when it falls. Consider `C=CC1=C(C(=O)O)N2C(=O)[C@@H](NC(=O)/C(=N\OCC(=O)O)c3csc(N)n3)[C@H]2SC1`, for which the inhibition is 52.4% (active).

Consider `C/C=C/c1ccc(OCCCCN2CCC(C)CC2)c(OC)c1`, for which the inhibition was -2.18%.

For `CCOC(=O)NC(C(F)(F)F)(C(F)(F)F)P(=O)(c1ccccc1)c1ccccc1`, the inhibition was -1.87%.

On to `CCOC(=O)[C@]12CCCC=C1N(CCCOC)C(=O)[C@@H]2CC(=O)N1CCOCC1`, for which the inhibition is -0.28%.

Regarding `CC(C)CCN1CCC(C)(NC(=O)c2ccccc2)C1=O` (stereo not given), the inhibition is 0.15%.

Consider `Cc1cc(C)c2nc(-c3ccco3)cc(C(=O)O)c2c1`, for which the inhibition was 13.2% (active).

Take `O=C(CC1CCCCC1)Nc1c2c(nn1-c1ccc(F)cc1)CS(=O)(=O)C2`: the inhibition was 15.6% (active).

As for `CCN(CC)S(=O)(=O)c1cc(C(=O)Nc2ccccn2)ccc1C`, the inhibition was 2.21%.

In the case of `CCCCCN1CCCCC(NC(=O)C(C)CCC)C1=O` (stereo not given), the inhibition was 0.39%.

For `O=S1(=O)c2c(cccc2N2CCSCC2)Oc2ccccc2CN1Cc1cn(Cc2ccc(F)cc2)nn1`, the inhibition was -0.08%.

In the case of `COc1ccc(C2Nc3ccccc3C(=O)N2Cc2cccs2)cc1COc1c(C)cccc1C` (stereo not given), the inhibition was -1.94%.

Turning to `COc1ccnc(NC(=S)N2CCN(c3ncc(C(F)(F)F)cc3Cl)CC2)c1`, the inhibition was 6.09%.

As for `c1nc(COc2nsnc2N2CCOCC2)cs1`, the inhibition was -0.47%.

As to `Brc1ccc(-c2n(-c3ccccn3)c3ccccc3[n+]2-c2ccccn2)cc1`, the inhibition was 27.6% (active).

Consider `O=C(c1ccncc1)N1CC[C@H]2[C@H](CCCN2Cc2ccc(F)cc2)C1`, for which the inhibition is -6.65%.

For the compound `COC(=O)[C@@H]1CC(O)CN1C(=O)C12CC3CC(CC(C3)C1)C2` (stereo not given in full), the inhibition is 2.14%.

Take `COc1ccc(Cl)cc1NC(=O)CN(C)Cc1ccc(OC)c(OC)c1`: the inhibition was 0.39%.

For the compound `O=C(O)Cn1cnc2c(NCc3ccccc3)ncnc21`, the inhibition is -3.02%.

As for `COc1ccc(OCc2cc(C(=O)NCC3(C)COC3)no2)c(Cl)c1`, the inhibition was 17.4% (active).

On to `CCOC(=O)C(=O)N(Cc1ccccc1)c1ccccc1C(=O)Nc1cc(OC)ccc1OC`, for which the inhibition was 1%.

As for `CC(=O)N1C[C@@H](CO)[C@@H](N(C)C(=O)C(C)(C)C)C[C@H]1c1ccccc1Br`, the inhibition was 2.89%.

Regarding `Cc1cccc(CN2CCN(C3CN(Cc4cn(Cc5cc(C)cc(C)c5)nn4)S(=O)(=O)C3)CC2)c1` (stereo not given), the inhibition was 17.4% (active).

With `Cc1cccc(N2CCN(Cc3c(C)n(C)n(-c4ccccc4)c3=O)CC2)c1C`, the inhibition is 1.05%.

`O=C(Nc1cc(F)cc(F)c1)OC1CCC12CCC(c1ccccc1)CC2` (stereo not given): the inhibition was 0.3%.

On to `O=C(O)CCn1c(O)c(C=C2N=c3ccccc3=N2)sc1=S`, for which the inhibition is -4.63%.

Turning to `Cc1cc(C(=O)NN=C/C=C/c2ccco2)n[nH]1`, the inhibition was -1.33%.

For the compound `CC(C)(C)NC(=O)C(c1cccnc1)N(C(=O)c1cnco1)c1ccc(C(C)(C)C)cc1` (stereo not given), the inhibition is 2.09%.

On to `CC(=O)c1ccccc1NC(=O)CC1(CC(=O)O)CCCCC1`, for which the inhibition was -1.55%.

`CC(C)(C)C1C/C(=C/c2ccco2)C(=O)/C(=C/c2ccco2)C1` (stereo not given): the inhibition is 72% (active).

Turning to `C=CCN1C(=O)[C@@H](CC(=O)N2CCN(C(=O)OCC)CC2)[C@]2(C(=O)OCC)CCCCC/C=C/12`, the inhibition was 4.9%.

Take `COc1ccc(COC[C@H](CC(C)C)N2CCN(C(=O)c3cccc(C(F)(F)F)c3)CCC2=O)cc1`: the inhibition was 13.4% (active).

For `Cc1ccc(S(=O)(=O)N(CCc2ccccc2)c2ccc3c(c2)C2CC3CCN2C(=O)OCc2ccccc2)cc1` (stereo not given), the inhibition is -6.75%.

With `COc1ccccc1C(=O)NCC(=O)OCC(=O)NNC(=O)c1ccc(Br)cc1`, the inhibition was -6.8%.

Regarding `COCCNC(=S)N(C)[C@H]1C[C@H]2c3[nH]c4ccccc4c3CCN2C[C@H]1[C@H](C)O`, the inhibition is -2.52%.

Consider `O=C(CNS(=O)(=O)c1ccccc1F)N1CCN(c2ccccn2)CC1`, for which the inhibition is -1.19%.

`Cn1cnnc1Sc1ccc(CN2CCN(C3CCCC3)C(CCO)C2)o1` (stereo not given): the inhibition is -4.49%.

As for `CCOc1ccc(-n2c(SCC(=O)Nc3ccc(OC)cc3)nc3sc4c(c3c2=O)CCN(C)C4)cc1`, the inhibition was 23.5% (active).

On to `C=C(C)C#CC(Cc1ccccc1)NCC1CC1` (stereo not given), for which the inhibition is -0.24%.

`Cc1ccc(CNC(=O)CC(NC(=O)c2ccccc2)c2ccccc2)cc1` (stereo not given): the inhibition was -3.58%.

Take `CNC(=O)C[C@H]1C(=O)N(Cc2ccccc2)C[C@@H]1CSC`: the inhibition is 3.38%.

Turning to `CCCCNC(=O)C[C@H]1C(=O)N(Cc2ccc(OC)cc2)C2=CCCC[C@@]21C(=O)OCC`, the inhibition was -1.99%.

For the compound `c1coc(CCNc2ncnc3ccc(-c4ccc5c(c4)OCO5)cc23)c1`, the inhibition is -2.55%.

For `CCOC(=O)c1c(NC(=O)CCCN2CCOCC2)sc2c1CC(C)(C)OC2`, the inhibition is 0.1%.

Turning to `Cc1ccc(S(=O)(=O)Cn2nnnc2CN2CCN(Cc3ccc4c(c3)OCO4)CC2)cc1`, the inhibition was 0.18%.

For `CC(C)CC(CC(C)C)=NNC(=O)c1ccc(CSc2nncn2C)cc1`, the inhibition was -5.89%.

Regarding `CCOc1ccc(N(CC(=O)NCCc2ccc(F)cc2)S(=O)(=O)c2ccccc2)cc1`, the inhibition is 4.6%.

For `O=C(c1n[nH]c2c1CCC2)N1CCCC(Nc2cccc(F)c2)C1` (stereo not given), the inhibition was 14.7% (active).

`COC(=O)c1ccc2nc(-c3ccc(C)cc3)c(Cc3ccc(OC)cc3C)n2c1`: the inhibition was 7.16%.

With `COc1ccccc1C(=O)NNC(=O)CCN1C(=O)/C(=C\c2ccccc2)SC1=S`, the inhibition is 13.2% (active).

As for `COCCN1CCN(C(=O)c2cc(COc3ccc(F)cc3Cl)on2)CC1`, the inhibition is 2.22%.
